Hits are enriched below; roughly 3.1% of the tested compounds scored in any of these assays.
p53null 32C tox = p53 null cell cytotoxicity, permissive temperature | H1299-neo p53 null cells, ATP luminescence, 24 h, 32C | Potency, µM (titrated, usually from 46.1 µM), without a hit: top-dose activity change, negative = cytotoxicity, hits mostly cytotoxic | hit rate 0.62% among 55,000;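 note: 0% = DMSO only and -100% = full killing by 100 µM tamoxifen; nearly all actives have a fitted effect of over 55% in size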
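Cytotoxicity: H1299-neo (no p53), 32C, 24 h treatment. Concentrations up to 46 uM. Readout cellular ATP, luminescence. Normalization to DMSO basal and tamoxifen 100 uM maximal kill.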
S16 viability = S16 Schwann cell cytotoxicity; S16 Pmp22-F2sN Schwann cells viability, CellTiter-Glo, 24 h; Potency, µM (highest dose often 57.5 µM), for the others: top-dose activity change, negative = cytotoxicity, hits mostly cytotoxic; hit rate 0.48% among 43,000; note: nearly all actives have a fitted effect of over 65% in size
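S16 Schwann cells carrying the Pmp22-F2sN reporter, seeded in 1536-well format, were exposed to library compounds for 24 h at 37C. Viability was read as CellTiter-Glo luminescence after 15 min at room temperature.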
PMP22 txn = modulators of PMP22 gene transcription in S16 Schwann cells; S16 Pmp22-F2sN Schwann cells (luciferase reporters placed in the Pmp22 gene), FLuc/NLuc coincidence luminescence, 24 h; Potency, µM (highest dose often 57.5 µM), without a hit: top-dose activity change, negative = inhibition, actives largely listed as inhibitors; hit rate 2% among 43,000; AID 1508649; active = clear falling dose curves in both reporters; inconclusive = both reporters move, but less clearly or upward; inactive = either reporter flat; the % is the NLuc reporter signal
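Reporter cells (S16 Pmp22-F2sN, 500–1,000 per well) exposed to compounds for 24 h, 37C, 5% CO2; lysis with FLuc read after 10 min, then Stop&Glo and NLuc read after 10 min.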
p53null 39C tox = selectivity test: cytotoxicity in p53 null cells, nonpermissive temperature. hit rate 0.97% among 55,000. Potency, µM (titrated, usually from 46.1 µM), for the others: at the top dose activity, negative = cell killing, actives largely listed as cytotoxic. H1299 p53-null (neo) cells, 39C, ATPlite viability, 24 h. AID 904;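 note: 0% = DMSO only and -100% = full killing by 100 µM tamoxifen; nearly all actives have a fitted effect of over 50% in size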
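Temperature-shift cytotoxicity format: compound titrations on p53-null or A138V-expressing H1299 cells held 24 hr at 39C, cell ATP then measured, AC50 from Hill model.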
SKOV3 invasion = blocks SKOV3ip1 adhesion and invasion in omental model | SKOV3ip1-GFP adhesion/invasion on 3D omental model, fluorescence | Potency, µM (titrated, usually from 45.8 µM), inactives show top-dose activity change, negative = inhibition, most hits filed as inhibitors | hit rate 0.1% among 46,000;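 note: plate controls were DMSO wells for no effect and tomatine positive control wells for full effect; nearly all actives have a fitted effect of over 65% in size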
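A 3D layer of primary human omental fibroblasts, mesothelial cells, fibronectin and collagen I, grown 48 hr, received SKOV3ip1-GFP cells in serum-free medium plus compounds at 0.36-46 umol/L. After 2 hr RT and 16 hr 37 C, fixed adherent GFP cells were counted; normalized to DMSO and tomatine.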
mTORC1 inh = reduces mTORC1 signaling in Tsc2 and p53 null MEF cells; Tsc2-/- p53-/- MEF, phospho-rpS6 immunofluorescence/PI, 24 h; Potency, µM (series often up to 38.3 µM), inactives show at the highest dose activity change, negative = inhibition, actives largely listed as inhibitors; hit rate 0.78% among 44,000; AID 493208;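 note: plate controls were DMSO for no effect and rapamycin for full effect; nearly all actives have a fitted effect of over 50% in size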
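Tsc2-/-, p53-/- mouse embryonic fibroblasts (empty-vector line) exposed to compound 24 hrs at 37 C, fixed, immunostained for phospho-rpS6 and counterstained with propidium iodide. Acumen laser scanning gives % positive cells from Alexa 488/PI ratio, thresholded using 7.5 nM rapamycin; PI count gives viability.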
Active calls of the source: *. Unless noted, calls come from the whole dose curve; as a rule, active = well fitted curve in the direction sought with a large enough effect; inconclusive = small, poorly fitted or top-dose-only effect, or another doubt; inactive = no such curve, though single readings can be large; an effect the other way counts as inactive or inconclusive. Unless noted, % is set by controls: 0 for no effect and ±100 for the full control effect; potency is the fitted concentration of half-maximal effect.

`O=C(Nc1nc2c(F)cccc2s1)c1ccc2c(c1)OCCO2` gave p53null 32C tox 4µM*, S16 viability -24%, PMP22 txn inconclusive, p53null 39C tox inconclusive, SKOV3 invasion inactive and mTORC1 inh -2%.
For COc1cc2nc(Nc3cccc(C)c3)nc(N)c2cc1OC the results were p53null 32C tox inconclusive, S16 viability -27%, PMP22 txn inconclusive, p53null 39C tox inconclusive, SKOV3 invasion inconclusive and mTORC1 inh inconclusive.
For Cc1cc(N2CCCCC2)nc2ccc(NC(=O)/C=C/c3ccccc3OC(C)C)cc12 the results were p53null 32C tox 4%, S16 viability 4%, PMP22 txn -8%, p53null 39C tox -14%, SKOV3 invasion inactive and mTORC1 inh 16µM*.
`COc1ccc(S(=O)Cc2ccc(C(=O)N3CCN(c4cccc(C)c4C)CC3)o2)cc1` (stereo unspecified) gave p53null 32C tox -3%, S16 viability inconclusive, PMP22 txn inconclusive, p53null 39C tox -2%, SKOV3 invasion -5% and mTORC1 inh -28%.
`CCCCC(F)(F)[C@@]1(O)CC[C@H]2[C@H](CC(=O)[C@@H]2CCCCCCC(=O)O)O1` gave SKOV3 invasion 10%.
Screening Cc1cnc(NC(=O)CSc2nnc(-c3ccccc3)o2)s1 returned p53null 32C tox inconclusive and p53null 39C tox 14µM*.
For CCCc1oc2ccc(NS(=O)(=O)c3ccc(OCC)cc3)cc2c1C(=O)OCC the results were p53null 32C tox 39%, S16 viability -27%, PMP22 txn inconclusive, p53null 39C tox 18µM*, SKOV3 invasion -1% and mTORC1 inh 15µM*.
For CCOc1ccc(NC(=O)c2sc3nc4c(cc3c2N)CCCCCC4)cc1 the results were p53null 32C tox -16%, S16 viability 0%, PMP22 txn inconclusive, p53null 39C tox -14%, SKOV3 invasion 7% and mTORC1 inh 21µM*.
`CCN(c1ccccc1)S(=O)(=O)c1cc(C(=O)Nc2ccc(Br)cc2)ccc1F` gave p53null 32C tox 57%, S16 viability -17%, PMP22 txn inconclusive, p53null 39C tox 15%, SKOV3 invasion -43% and mTORC1 inh 15µM*.
Screening Cc1oc(-c2cccc(Cl)c2)nc1CN1CCCC(C(=O)NCCc2ccc(Cl)cc2)C1 (stereo unspecified) returned p53null 32C tox -1%, S16 viability inconclusive, PMP22 txn inconclusive, p53null 39C tox 20µM*, SKOV3 invasion 0% and mTORC1 inh 0%.
`CCOC(=O)c1cc2c(=O)n3ccccc3nc2n(CC(C)C)c1=NC(=O)C(C)(C)Oc1ccc(Cl)cc1` gave p53null 32C tox -6%, S16 viability -2%, PMP22 txn inconclusive, p53null 39C tox -3%, SKOV3 invasion 1% and mTORC1 inh 3%.
For CC(C)n1nc(-c2ccc3oc(N)nc3c2)c2c(N)ncnc21 the results were SKOV3 invasion 7%.
Nc1c(C(=O)NCc2ccccc2)nnn1Cc1cccc(Br)c1 was read as p53null 32C tox -2%, S16 viability inconclusive, PMP22 txn 3µM*, p53null 39C tox -11%, SKOV3 invasion inactive and mTORC1 inh -22%.
CCOC(=O)c1c(NC(=O)c2ccc(S(=O)(=O)N(CCOC)CCOC)cc2)sc2c1CC(C)(C)NC2(C)C was read as p53null 32C tox -4%, S16 viability inconclusive, PMP22 txn -32%, p53null 39C tox 5%, SKOV3 invasion inconclusive and mTORC1 inh 12µM*.
For CC(=O)N1c2ccc(S(=O)(=O)NCC3CCC(C(=O)Nc4ccc(F)cc4)CC3)cc2CC1C (stereo unspecified) the results were p53null 32C tox 16%, S16 viability 14µM*, PMP22 txn inconclusive, p53null 39C tox 15%, SKOV3 invasion -3% and mTORC1 inh -8%.
`CCCCNc1oc(-c2ccc(COc3ccccc3C)o2)nc1C#N` gave p53null 32C tox -12%, S16 viability -22%, PMP22 txn -12%, p53null 39C tox inconclusive, SKOV3 invasion -48% and mTORC1 inh inconclusive.
For COC(=O)c1ccc(CSc2nc3c([nH]c4ccccc43)c(=O)n2-c2cccc(OC)c2)o1 the results were p53null 32C tox 13%, S16 viability -7%, PMP22 txn -24%, p53null 39C tox 14%, SKOV3 invasion inactive and mTORC1 inh -9%.
O=C(Cn1nc(C(F)(F)F)c2c1CCCC2)Nc1cccc(Cl)c1 was read as p53null 32C tox 11%, S16 viability 20µM*, PMP22 txn inconclusive, p53null 39C tox inconclusive, SKOV3 invasion -10% and mTORC1 inh -18%.
C[C@H](NC(=O)Cc1cc(F)cc(F)c1)C(=O)N[C@@H]1C(=O)N(C)c2ccccc2-c2ccccc21 was read as SKOV3 invasion 38%.
CCCN1C(=O)C(Cc2nc3ccccc3c(=O)n2CC)c2cc(Br)ccc21 (stereo unspecified) was read as p53null 32C tox 8%, S16 viability inconclusive, PMP22 txn inconclusive, p53null 39C tox inconclusive, SKOV3 invasion inactive and mTORC1 inh 15µM*.
For COC(=O)c1ccc2c(=O)n(CCCCCC(=O)N3CCN(c4cc(Cl)ccc4C)CC3)c(=O)[nH]c2c1 the results were p53null 32C tox 20µM*, S16 viability inconclusive, PMP22 txn inconclusive, p53null 39C tox -6%, SKOV3 invasion -24% and mTORC1 inh inconclusive.
Screening CCCS(=O)(=O)Nc1ccc(F)c(C(=O)c2c[nH]c3ncc(Cl)cc23)c1F returned SKOV3 invasion -9%.
Screening Cc1ccc(S(=O)(=O)Nc2cc3c(cc2N2CCOCC2)n(C)c(=O)n3C)cc1 returned p53null 32C tox -2%, p53null 39C tox -14%, SKOV3 invasion inactive and mTORC1 inh -17%.
`CCCOc1ccc(C(=O)Nc2ccc(NC(=O)c3ccccc3)c(C)c2)cc1` gave p53null 32C tox -3%, S16 viability -1%, PMP22 txn inconclusive, p53null 39C tox -11%, SKOV3 invasion -7% and mTORC1 inh 13µM*.
O=C(c1ccc(Nc2nc3ccccc3n3nnnc23)cc1)N1CCN(c2cccc(C(F)(F)F)c2)CC1 was read as p53null 32C tox -4%, S16 viability inconclusive, PMP22 txn inconclusive, p53null 39C tox -16%, SKOV3 invasion -1% and mTORC1 inh 7%.
Screening O=C(O)CCNc1cc(N2CCc3ccccc3CC2)nc(-c2ccccn2)n1 returned SKOV3 invasion -4%.
For COc1ccc(-n2nc3c(N4CCC(C(=O)NCc5cccc(F)c5)CC4)nnc(C)c3c2C)cc1 the results were p53null 32C tox -12%, S16 viability inconclusive, PMP22 txn inconclusive, p53null 39C tox 3.2µM*, SKOV3 invasion -25% and mTORC1 inh -1%.
O=C(CCS(=O)(=O)c1ccccc1)N(Cc1cccnc1)c1nc2ccc(F)cc2s1 was read as p53null 32C tox inconclusive, S16 viability 4.5µM*, PMP22 txn 11µM*, p53null 39C tox 32%, SKOV3 invasion inconclusive and mTORC1 inh inconclusive.
COc1ccc2cc([S+]([O-])Cc3ncc(C)c(OC)c3C)nc2c1 was read as SKOV3 invasion -5%.
